Our source for the growth values is PubChem BioAssay (NCI).

About 83,000 compounds went through this panel and 20% of them were active in at least one assay; those are over-represented in the sample as a whole.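 96-well plates, one dose, 48 hours. Percent growth reported; active if below 10.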 Values without a mark were called inactive. Activity calls are given as the source filed them.

Some test systems named below: SR leukemia; RPMI-8226 leukemia; OVCAR-8 ovarian; OVCAR-5 ovarian; OVCAR-4 ovarian; SK-OV-3 ovarian; IGROV1 ovarian; OVCAR-3 ovarian; HS 578T breast; NCI/ADR-RES ovarian; T-47D breast; BT-549 breast; MDA-MB-435 melanoma; SW-620 colon; HCT-116 colon; HCC-2998 colon; KM12 colon; MCF7 breast.
Holding throughout (assay): NCI-60 one-dose screen, 48 h (100 = growth as untreated, 0 = no growth, -100 = all killed)
Holding throughout (details): 10 µM unless noted

With `C=C(C)[C@@H]1CC[C@]2(C=O)CC[C@]3(C)[C@H](CC[C@@H]4[C@@]5(C)C/C(=C/c6cccnc6)C(=O)C(C)(C)[C@@H]5CC[C@]43C)[C@@H]12`, the growth with SR leukemia is 40.6%; with RPMI-8226 leukemia, 35.5%; in the assay on OVCAR-8 ovarian it was 63.5%; with OVCAR-5 ovarian, 128%; with OVCAR-4 ovarian, 64.6%; in the assay on SK-OV-3 ovarian it was 117%. For the same molecule, the growth in the assay with IGROV1 ovarian was -31.2% (active); with OVCAR-3 ovarian, 74.3%; in the assay with HS 578T breast, 87.4%; in the assay on NCI/ADR-RES ovarian, 78.5%; with T-47D breast it was 31.9%; in the assay on BT-549 breast, 75.6%. Besides, the growth in the assay with MDA-MB-435 melanoma is 95.3%; with SW-620 colon, 76.2%; in the assay on HCT-116 colon, 43.8%; in the assay with HCC-2998 colon it was 99%; with KM12 colon, 78.3%.

As to `Cc1[c-]onc1C.Cc1[c-]onc1C.[Ag].[Ag].[NH-]S(=O)(=O)c1ccc(N=Nc2cc(N=Nc3ccc(S([NH-])(=O)=O)cc3)c3c(NC(=O)C(Cl)Cl)cccc3c2OC(=O)C(Cl)Cl)cc1`, the growth was 81.4% in the assay on SR leukemia; 80.4% with RPMI-8226 leukemia; 69.1% with OVCAR-8 ovarian; 125% with OVCAR-5 ovarian; 93.9% in the assay on OVCAR-4 ovarian; 111% with SK-OV-3 ovarian. Also, the growth is 73% with IGROV1 ovarian; 59.7% in the assay with OVCAR-3 ovarian; 85.2% with HS 578T breast; 96.9% in the assay on NCI/ADR-RES ovarian; -11.9% (active) in the assay on T-47D breast; 94.6% with BT-549 breast. For the same molecule, the growth is 74.3% in the assay on MDA-MB-435 melanoma; 58.1% in the assay on SW-620 colon; 35.7% in the assay with MCF7 breast; 71.9% with HCT-116 colon; 107% in the assay with HCC-2998 colon; 71.5% in the assay with KM12 colon.

Regarding `Cc1cc2nc3c4cc(O)ccc4n(CCN(C)C)c3nc2cc1C`, the growth with SR leukemia was 8.05% (active); in the assay on RPMI-8226 leukemia it was -11.2% (active); in the assay on OVCAR-8 ovarian it was -18.6% (active); in the assay with OVCAR-5 ovarian, -11.6% (active); in the assay on OVCAR-4 ovarian, 4.91% (active); with SK-OV-3 ovarian it was -2.47% (active). For the same molecule, the growth in the assay with IGROV1 ovarian was -26.4% (active); in the assay on OVCAR-3 ovarian it was 3.66% (active); in the assay on HS 578T breast, 14.1%; in the assay with NCI/ADR-RES ovarian, -40.2% (active); in the assay with T-47D breast, 4.84% (active); in the assay on BT-549 breast, 15.8%. The growth with MDA-MB-435 melanoma was 3.8% (active); in the assay with SW-620 colon, 3.53% (active); with MCF7 breast, -10.1% (active); in the assay on HCT-116 colon, -0.74% (active); in the assay on HCC-2998 colon, -22.5% (active); with KM12 colon it was 10.2%.

As for `CC(C)=CCC[C@](C)(O)[C@H]1CC[C@]2(C)[C@@H]1CC[C@@H]1[C@@]3(C)C/C(=C/c4ccc(Br)cc4)C(=O)C(C)(C)[C@@H]3CC[C@]12C`, the growth in the assay with SR leukemia is 80.7%; in the assay on RPMI-8226 leukemia, 71.8%; in the assay on OVCAR-8 ovarian, 84.5%; in the assay with OVCAR-5 ovarian it was 101%; in the assay on OVCAR-4 ovarian, 78.5%; in the assay on SK-OV-3 ovarian it was 96.5%. The growth in the assay on IGROV1 ovarian is 101%; in the assay with OVCAR-3 ovarian, 87.5%; in the assay on HS 578T breast it was 92.2%; in the assay on NCI/ADR-RES ovarian it was 98.2%; with T-47D breast, 64.3%; with BT-549 breast it was 95.4%. For the same molecule, the growth with MDA-MB-435 melanoma was 95.3%; in the assay with SW-620 colon it was 82.2%; in the assay on MCF7 breast, 82.2%; in the assay on HCT-116 colon it was 66.5%; in the assay with KM12 colon, 94.9%.

In the case of `O=C1c2cccc3cccc(c23)C(=O)N1CC#Cc1ccc2c3c(cccc13)C(=O)N(CCN1CCNCC1)C2=O`, the growth was 2.23% (active) with SR leukemia; 8.66% (active) with RPMI-8226 leukemia; 93.9% with OVCAR-8 ovarian; 92.1% in the assay on OVCAR-5 ovarian; 85.3% in the assay on OVCAR-4 ovarian; 132% in the assay on SK-OV-3 ovarian. In addition, the growth was 91.4% with IGROV1 ovarian; 106% in the assay with OVCAR-3 ovarian; 106% in the assay with HS 578T breast; 102% in the assay with NCI/ADR-RES ovarian; 38.3% in the assay with T-47D breast; 101% in the assay with BT-549 breast. For the same molecule, the growth is 105% in the assay with MDA-MB-435 melanoma; 28.3% with SW-620 colon; -43.9% (active) in the assay with MCF7 breast; -64.1% (active) with HCT-116 colon; 98.9% with KM12 colon.

Take `C[C@]12CC[C@@H]3c4ccc(O)cc4CC[C@H]3[C@@H]1C[C@H](O)[C@@H]2O`: the growth with SR leukemia is 99.2%; with RPMI-8226 leukemia, 98.6%; with OVCAR-8 ovarian, 103%; in the assay with OVCAR-5 ovarian, 85.5%; with OVCAR-4 ovarian it was 99.8%; in the assay on SK-OV-3 ovarian it was 120%. Further, the growth is 98% in the assay with IGROV1 ovarian; 90.3% with OVCAR-3 ovarian; 86.6% in the assay on HS 578T breast; 102% in the assay with NCI/ADR-RES ovarian; 128% in the assay on T-47D breast; 95.2% with BT-549 breast. The growth with MDA-MB-435 melanoma was 92.5%; with MCF7 breast, 108%; in the assay on HCT-116 colon, 92.8%; with KM12 colon, -72.2% (active).

Take `C=C(C)[C@@H]1CC[C@]2(C(=O)O)CC[C@]3(C)[C@H](CC[C@@H]4[C@@]5(C)C/C(=C/c6cccc(I)c6)C(=O)C(C)(C)[C@@H]5CC[C@]43C)[C@@H]12`: the growth is 24% in the assay on SR leukemia; 9.91% (active) in the assay with RPMI-8226 leukemia; 20.5% in the assay with OVCAR-8 ovarian; 81.3% in the assay on OVCAR-5 ovarian; 3.26% (active) with OVCAR-4 ovarian; 24.2% with SK-OV-3 ovarian. Moreover, the growth was 47.6% with IGROV1 ovarian; 5.15% (active) with OVCAR-3 ovarian; 43.9% in the assay with HS 578T breast; 31.5% in the assay on NCI/ADR-RES ovarian; 4.75% (active) in the assay on T-47D breast; 35.3% in the assay with BT-549 breast. The growth is 32.1% with MDA-MB-435 melanoma; 19.6% in the assay on MCF7 breast; 5.1% (active) with HCT-116 colon; 28.8% with HCC-2998 colon; 15.1% in the assay on KM12 colon.

As to `COC(c1ccccc1)(c1ccccc1)c1ccccc1`, the growth with SR leukemia was 114%; in the assay on RPMI-8226 leukemia it was 171%; in the assay on OVCAR-8 ovarian, 98.8%; in the assay on OVCAR-5 ovarian, 113%; in the assay with OVCAR-4 ovarian it was 99.3%; with SK-OV-3 ovarian it was 107%. In addition, the growth was 123% in the assay on IGROV1 ovarian; 108% with OVCAR-3 ovarian; 103% with HS 578T breast; 108% in the assay on NCI/ADR-RES ovarian; 87.1% in the assay on T-47D breast; 95.7% in the assay with BT-549 breast. Besides, the growth in the assay with MDA-MB-435 melanoma was 108%; in the assay on HCT-116 colon, 104%; in the assay on HCC-2998 colon it was 142%; with KM12 colon it was 82.2%.

Turning to `Brc1ccc(Cn2nnnc2-c2ccn(-c3ccccc3)n2)cc1`, the growth in the assay with SR leukemia is 56.4%; in the assay with RPMI-8226 leukemia, 59.2%; with OVCAR-8 ovarian it was 110%; with OVCAR-5 ovarian it was 32%; in the assay on OVCAR-4 ovarian, 72.7%; in the assay with SK-OV-3 ovarian it was 82.1%. In addition, the growth was 77.8% in the assay on IGROV1 ovarian; 86.8% with OVCAR-3 ovarian; 77.7% in the assay with HS 578T breast; 27.5% in the assay on NCI/ADR-RES ovarian; 57.7% in the assay with T-47D breast; 76.8% in the assay on BT-549 breast. In addition, the growth in the assay with MDA-MB-435 melanoma is 85%; in the assay on MCF7 breast, 77.7%; in the assay on HCT-116 colon, 49.4%; with HCC-2998 colon, 80.1%; in the assay with KM12 colon it was 80.6%.
